# Results as given in PubChem BioAssay (NCATS).
# Records with an inconclusive call do not appear. The source made the active and inactive calls. Calls come from the whole dose curve; as a rule, active = well fitted curve in the direction sought with a large enough effect; inconclusive = small, poorly fitted or top-dose-only effect, or another doubt; inactive = no such curve, though single readings can be large; an effect the other way counts as inactive or inconclusive.
# How the values were obtained:
# [1] = Quantitative High-Throughput drug screen in 47 multiple myeloma cell lines against the NCATS MIPE library collection: FR4_PLB cell viability assay (AID 1918924; note: nearly all actives have a fitted effect of over 35% in size)
# Summary of the method: (§1)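 Relative luminescence from CellTiter-Glo served as the viability signal, referenced to DMSO-treated (100%) and cell-free medium (0%) controls. Treatment lasted 48 hours at 37C with 500 cells per well.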
# [2] = Quantitative High-Throughput drug screen in 47 multiple myeloma cell lines against the NCATS MIPE library collection: AMO1_DSMZ cell viability assay (AID 1918927; note: nearly all actives have a fitted effect of over 30% in size)
# Summary of the method: (§2)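 qHTS of the MIPE 4.0 collection: 500 myeloma cells/well, 48 h drug exposure at 37C in 5% CO2, then CellTiter-Glo for 5 min at room temperature before luminescence reading.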
# [3] = Quantitative High-Throughput drug screen in 47 multiple myeloma cell lines against the NCATS MIPE library collection: ARP1_JJKsccF8 cell viability assay (AID 1918928; note: nearly all actives have a fitted effect of over 40% in size)
# Summary of the method: (§3)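 CellTiter-Glo luminescence after 48 h exposure gives viability, scaled between DMSO-only (100%) and media-only (0%) controls. Library compounds are pinned onto 500 myeloma cells per well, incubated at 37C with 5% CO2.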
# [4] = Quantitative High-Throughput drug screen in 47 multiple myeloma cell lines against the NCATS MIPE library collection: ARD_JJKsccE7 cell viability assay (AID 1918929)
# Summary of the method: as §2
# [5] = Quantitative High-Throughput drug screen in 47 multiple myeloma cell lines against the NCATS MIPE library collection: Karpas620_DSMZ cell viability assay (AID 1918959); note: nearly all actives have a fitted effect of over 30% in size
# Summary of the method: as §1
# [6] = Quantitative High-Throughput drug screen in 47 multiple myeloma cell lines against the NCATS MIPE library collection: KMM1_JCRB cell viability assay (AID 1918960); note: nearly all actives have a fitted effect of over 30% in size
# Summary of the method: as §3
# [7] = Quantitative High-Throughput drug screen in 47 multiple myeloma cell lines against the NCATS MIPE library collection: Karpas417_ECACC cell viability assay (AID 1918961); details: Karpas417 myeloma viability, CellTiter-Glo ATP luminescence, 48 h; viability (% of DMSO): at 45.8 µM (top of the series)
# Summary of the method: as §1
# [8] = Quantitative High-Throughput drug screen in 47 multiple myeloma cell lines against the NCATS MIPE library collection: KHM11_PLB cell viability assay (AID 1918962); note: nearly all actives have a fitted effect of over 35% in size
# Summary of the method: as §1
# [9] = Quantitative High-Throughput drug screen in 47 multiple myeloma cell lines against the NCATS MIPE library collection: JIM3_ECACC cell viability assay (AID 1918963; note: nearly all actives have a fitted effect of over 35% in size)
# Summary of the method: as §1
# [10] = Quantitative High-Throughput drug screen in 47 multiple myeloma cell lines against the NCATS MIPE library collection: JIM1_ECACC cell viability assay (AID 1918964)
# Summary of the method: as §2
# [11] = Quantitative High-Throughput drug screen in 47 multiple myeloma cell lines against the NCATS MIPE library collection: H1112_PLB cell viability assay (AID 1918967; note: nearly all actives have a fitted effect of over 30% in size)
# Summary of the method: as §2
# [12] = Quantitative High-Throughput drug screen in 47 multiple myeloma cell lines against the NCATS MIPE library collection: KMS27_JCRB cell viability assay (AID 1918970); details: KMS27 myeloma cells, CellTiter-Glo ATP viability, 48 h; viability (% of DMSO): at 45.8 µM (top of the series); note: nearly all actives have a fitted effect of over 30% in size
# Summary of the method: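 Myeloma cells (500 per well) were exposed to MIPE 4.0 compounds for 48 h at 37 °C, 5% CO2; viability was read as ATP luminescence with CellTiter-Glo, normalized to DMSO-only (100%) and media-only (0%) wells.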
# [13] = Quantitative High-Throughput drug screen in 47 multiple myeloma cell lines against the NCATS MIPE library collection: INA6_PLB cell viability assay (AID 1918965; note: nearly all actives have a fitted effect of over 55% in size)
# Summary of the method: as §1
# [14] = Quantitative High-Throughput drug screen in 47 multiple myeloma cell lines against the NCATS MIPE library collection: Karpas25_ECACC cell viability assay (AID 1918968; note: nearly all actives have a fitted effect of over 35% in size)
# Summary of the method: as §2
# [15] = Quantitative High-Throughput drug screen in 47 multiple myeloma cell lines against the NCATS MIPE library collection: Delta47_JCRB cell viability assay (AID 1918925; note: nearly all actives have a fitted effect of over 45% in size)
# Summary of the method: as §2
# [16] = Quantitative High-Throughput drug screen in 47 multiple myeloma cell lines against the NCATS MIPE library collection: EJM_DSMZ cell viability assay (AID 1918926; note: nearly all actives have a fitted effect of over 30% in size)
# Summary of the method: as §2
# [17] = Quantitative High-Throughput drug screen in 47 multiple myeloma cell lines against the NCATS MIPE library collection: JJN3_DSMZ cell viability assay (AID 1918966; note: nearly all actives have a fitted effect of over 50% in size)
# Summary of the method: as §2
# Potency is the fitted concentration of half-maximal effect.
Compound,Potency [1],Potency [2],Potency [3],Potency [4],Potency [5],Potency [6],Potency [7],Potency [8],Potency [9],Potency [10],Potency [11],Potency [12],Potency [13],Potency [14],Potency [15],Potency [16],Potency [17],viability (% of DMSO) [7]
CC(C)[C@H](O)C(=O)N[C@@H](C)C(=O)N[C@@H]1C(=O)N(C)CCc2ccccc21,inactive,inactive,inactive,inactive,inactive,inactive,0.0021 µM (active),inactive,inactive,inactive,inactive,inactive,,,,,,
CN1CC(=O)NC1=NC(=O)Nc1cccc(Cl)c1,20.9 µM (active),inactive,20.9 µM (active),,5.26 µM (active),4.69 µM (active),,14.8 µM (active),13.2 µM (active),,16.6 µM (active),,14.8 µM (active),5.26 µM (active),,,,
CC1(C)OC2CC3C4CC(F)C5=CC(=O)C=CC5(C)C4C(O)CC3(C)[C@]2(C(=O)CO)O1 (stereo partly specified),,inactive,0.0209 µM (active),,inactive,0.0235 µM (active),,,inactive,,inactive,inactive,inactive,0.0833 µM (active),inactive,inactive,,
C[C@]12CC[C@@H]3c4ccc(O)cc4CC[C@H]3[C@H]1[C@@H](O)[C@@H](O)[C@H]2O,inactive,,,,inactive,inactive,,,inactive,,inactive,inactive,inactive,26.4 µM (active),,,,
C[C@@H]1CC=CC=CC=CC=C[C@@H](O[C@@H]2O[C@H](C)[C@@H](O)[C@H](N)[C@H]2O)C[C@@H]2O[C@](O)(C[C@@H](O)C[C@@H]3O[C@@H]3C=CC(=O)O1)C[C@H](O)[C@@H]2C(=O)O,,inactive,4.18 µM (active),inactive,inactive,inactive,,13.2 µM (active),5.9 µM (active),inactive,16.6 µM (active),,18.7 µM (active),20.9 µM (active),11.8 µM (active),inactive,,
COc1cc2c(cc1OC)CC(=O)N(CCCN(C)C[C@H]1Cc3cc(OC)c(OC)cc31)CC2,inactive,,inactive,16.6 µM (active),,,,,inactive,,3.72 µM (active),,inactive,4.69 µM (active),,,,
CC(C)(F)C[C@H](N[C@@H](c1ccc(-c2ccc(S(C)(=O)=O)cc2)cc1)C(F)(F)F)C(=O)NC1(C#N)CC1,,inactive,inactive,inactive,inactive,,,,0.0833 µM (active),,inactive,inactive,,inactive,inactive,inactive,,
CN(C)CCOc1ccc(-c2nc(-c3ccc4c(c3)CCC4=NO)c(-c3ccncc3)[nH]2)cc1,,18.7 µM (active),16.6 µM (active),23.5 µM (active),11.8 µM (active),14.8 µM (active),9.35 µM (active),,23.5 µM (active),18.7 µM (active),23.5 µM (active),6.62 µM (active),,14.8 µM (active),14.8 µM (active),23.5 µM (active),,
Cc1ccc(S(=O)(=O)Nc2nc3ccccc3nc2Nc2ccc3nsnc3c2)cc1,6.45 µM (active),0.512 µM (active),7.24 µM (active),,,0.911 µM (active),,0.575 µM (active),1.82 µM (active),0.182 µM (active),,0.162 µM (active),1.29 µM (active),0.645 µM (active),,,1.44 µM (active),
CN1C(=O)C[C@H](C(=O)N[C@@H](Cc2cnc[nH]2)C(=O)N2CCC[C@@H]2C(N)=O)NC1=O,inactive,,,inactive,inactive,,,inactive,,,inactive,,,,,inactive,,
COc1cc2nccc(Oc3ccc(NC(=O)Nc4ccc(F)cc4F)c(F)c3)c2cc1OC,inactive,inactive,inactive,inactive,inactive,inactive,,,inactive,inactive,inactive,,,inactive,,,20.9 µM (active),
O=c1cc(-c2ccc(O)c(O)c2)oc2cc(O)cc(O)c12,inactive,inactive,inactive,inactive,inactive,inactive,,,inactive,,,6.62 µM (active),26.4 µM (active),,,,,
Cc1[nH]c(C=C2C(=O)Nc3ccc(S(=O)(=O)N(C)c4cccc(Cl)c4)cc32)c(C)c1C(=O)N1CCN(C)CC1,26.4 µM (active),5.9 µM (active),23.5 µM (active),6.62 µM (active),9.35 µM (active),6.62 µM (active),3.72 µM (active),,20.9 µM (active),9.35 µM (active),20.9 µM (active),5.9 µM (active),11.8 µM (active),7.43 µM (active),,,,
CC(=O)O[C@]1(C(C)=O)CC[C@H]2[C@@H]3C=C(Cl)C4=CC(=O)[C@@H]5C[C@H]5[C@]4(C)[C@@H]3CC[C@@]21C,inactive,10.5 µM (active),,23.5 µM (active),,18.7 µM (active),,,23.5 µM (active),,9.35 µM (active),18.7 µM (active),14.8 µM (active),9.35 µM (active),,,,112% (active)
CN(C)N=Nc1nc[nH]c1C(N)=O,inactive,inactive,,0.187 µM (active),,0.935 µM (active),,,inactive,,inactive,,2.64 µM (active),inactive,,,,
CC1(C)C(N(O)C(=O)Nc2ccc(Cl)cc2)N(c2ccc(Cl)cc2)C(=O)N1CC(=O)NN=CC=Cc1ccc([N+](=O)[O-])o1 (stereo unspecified),,inactive,7.43 µM (active),,inactive,inactive,,11.8 µM (active),14.8 µM (active),,9.35 µM (active),inactive,7.43 µM (active),8.33 µM (active),7.43 µM (active),16.6 µM (active),,
CO[C@H]1C=CO[C@@]2(C)Oc3c(C)c(O)c4c(O)c(c(C=NN5CCN(C)CC5)c(O)c4c3C2=O)NC(=O)C(C)=CC=C[C@H](C)[C@H](O)[C@@H](C)[C@@H](O)[C@@H](C)[C@H](OC(C)=O)[C@H]1C,inactive,5.98 µM (active),,inactive,inactive,inactive,,,,,inactive,inactive,,,,,1.19 µM (active),
N=C1SC(=Cc2ccc(-c3ccc4c(c3)C(=O)NC4=O)o2)C(=O)N1c1ccc(Br)cc1,,inactive,3.32 µM (active),,inactive,,,,,inactive,inactive,inactive,,,inactive,4.18 µM (active),2.96 µM (active),
NCc1c[nH]c(=S)n1[C@H]1CCc2c(F)cc(F)cc2C1,14.8 µM (active),20.9 µM (active),18.7 µM (active),,,,,,,,,11.8 µM (active),,23.5 µM (active),,,,
CSc1cccc(Nc2ncc3cc(-c4c(Cl)cccc4Cl)c(=O)n(C)c3n2)c1,0.372 µM (active),,1.87 µM (active),,,0.059 µM (active),0.0264 µM (active),0.0332 µM (active),,,inactive,,0.059 µM (active),,,6.62 µM (active),3.32 µM (active),
C[C@@H](O)[C@H]1C(=O)N2C(C(=O)OCOC(=O)C(C)(C)C)=C(SC3CN(C4=NCCS4)C3)[C@H](C)[C@H]12,,inactive,inactive,,inactive,,,inactive,inactive,inactive,inactive,,,,inactive,inactive,16.6 µM (active),
Fc1ccc(C(c2ccc(F)cc2)N2CCN(CC=Cc3ccccc3)CC2)cc1,,inactive,,inactive,inactive,inactive,,,,inactive,inactive,,,inactive,inactive,inactive,,
O=C(Nc1ccccc1)Nc1ccc(-c2ccc(C(=O)[C@H]3CCC[C@H]3C(=O)O)cc2)cc1,inactive,,inactive,,13.2 µM (active),7.43 µM (active),,inactive,inactive,,inactive,0.372 µM (active),inactive,inactive,,,3.72 µM (active),
N#CC(=C1Nc2ccccc2S1)c1ccnc(OCc2ccc(CN3CCOCC3)cc2)n1,23.5 µM (active),0.0332 µM (active),23.5 µM (active),0.105 µM (active),0.0264 µM (active),0.0743 µM (active),0.0059 µM (active),,5.26 µM (active),,,0.0264 µM (active),5.26 µM (active),0.235 µM (active),,,2.09 µM (active),
CN(C)CCN(C)C(=O)c1ccc(NC(=O)Nc2ccc(-c3nc(N4CCOCC4)c4ccn(CC(F)(F)F)c4n3)cc2)cc1,0.0372 µM (active),0.418 µM (active),0.0264 µM (active),,,,,,0.105 µM (active),0.001 µM (active),3.32 µM (active),,,,,,,
CC(C)C[C@@H](N)[C@H](O)C(=O)N[C@H](C(=O)N[C@H](C(=O)N[C@@H](CC(=O)O)C(=O)O)C(C)C)C(C)C,inactive,inactive,inactive,,inactive,inactive,inactive,,20.9 µM (active),inactive,,,,,,,,
CC(C)c1c(C(=O)Nc2ccccc2)c(-c2ccccc2)c(-c2ccc(F)cc2)n1CC[C@H](O)C[C@@H](O)CC(=O)O,14.8 µM (active),inactive,18.7 µM (active),,inactive,,,18.7 µM (active),14.8 µM (active),,,4.69 µM (active),8.33 µM (active),11.8 µM (active),,,,
CCC(=C(CC)c1ccc(O)cc1)c1ccc(O)cc1,8.33 µM (active),,18.7 µM (active),,16.6 µM (active),18.7 µM (active),,inactive,inactive,16.6 µM (active),18.7 µM (active),,,,,,9.35 µM (active),
O=C(NC[C@H](O)CO)c1ccncc1Nc1ccc(I)cc1F,,5.26 µM (active),2.96 µM (active),,0.0296 µM (active),6.62 µM (active),,,14.8 µM (active),2.35 µM (active),13.2 µM (active),1.48 µM (active),5.9 µM (active),6.62 µM (active),11.8 µM (active),18.7 µM (active),,
